HDAC3 inh: inhibitors of human histone deacetylase 3; O15379; 320,000 compounds, 0.15% hits; recombinant HDAC3, fluorogenic peptide/trypsin coupled, fluorescence; inhibition, % at 8.3 µM; AID 2718; in the data active = inhibition above about 26%, passing the limit was not always enough; inconclusive = no clear call, values can overlap the other calls
CASP6 VEID inh: caspase-6 (human) enzyme inhibition | AID 686996 | P55212 | inhibition, % at 12.5 µM | purified caspase-6, Z-VEID-R110 cleavage fluorescence | 350,000 compounds, 0.53% hits;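 active = mean inhibition across replicates at least about 35%, with every replicate also reaching that limit, limit read from the data; inconclusive = only one of the two criteria met; inactive = neither criterion met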;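 note: 0% = median of neutral control wells and 100% = no fluorescence left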
Keap1 Nrf2 FP: inhibitors of human Keap1-Nrf2 protein-protein interaction; Keap1 Kelch-Nrf2 peptide fluorescence polarization, 1536-well; inhibition, % at 9.4 µM; 340,000 compounds, 0.15% hits; AID 504523; in the data active = inhibition above about 12%; inconclusive = no clear call, values can overlap the other calls; inactive = below about 7.3%;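 note: human Keap1 Kelch domain with fluorescein labeled Nrf2 9mer peptide probe; 0% = neutral control wells and 100% = peptide positive control; higher means more block of Keap1 binding to Nrf2 peptide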
Glyco luc inh: blocks N-linked glycosylation in D54 reporter cells | 360,000 compounds, 0.23% hits | reporter increase, % at 12.5 µM | D54 ERlucT glycosylation luciferase reporter, 24 h; percent of 100 nM tunicamycin response | AID 588692;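 active = mean luciferase reporter signal, scaled so untreated is 0 and the glycosylation-blocking control 100, at or above a set limit in every replicate; inconclusive = mean reaches the limit but not every replicate does; inactive = mean below the limit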;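 note: luciferase carries N-glycosylation sites so blocking glycosylation raises the light; 0% = median of neutral control wells and 100% = median of 100 nM tunicamycin wells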
NSD2 HMT inh: inhibitors of human histone methyltransferase NSD2 | O96028 | NSD2 peptide methylation, AlphaScreen, 120 min | inhibition, % at 12.5 µM | 310,000 compounds, 0.54% hits | AID 743445; in the data active = inhibition above about 50%
Target sequence (O96028 whole entry, looked up): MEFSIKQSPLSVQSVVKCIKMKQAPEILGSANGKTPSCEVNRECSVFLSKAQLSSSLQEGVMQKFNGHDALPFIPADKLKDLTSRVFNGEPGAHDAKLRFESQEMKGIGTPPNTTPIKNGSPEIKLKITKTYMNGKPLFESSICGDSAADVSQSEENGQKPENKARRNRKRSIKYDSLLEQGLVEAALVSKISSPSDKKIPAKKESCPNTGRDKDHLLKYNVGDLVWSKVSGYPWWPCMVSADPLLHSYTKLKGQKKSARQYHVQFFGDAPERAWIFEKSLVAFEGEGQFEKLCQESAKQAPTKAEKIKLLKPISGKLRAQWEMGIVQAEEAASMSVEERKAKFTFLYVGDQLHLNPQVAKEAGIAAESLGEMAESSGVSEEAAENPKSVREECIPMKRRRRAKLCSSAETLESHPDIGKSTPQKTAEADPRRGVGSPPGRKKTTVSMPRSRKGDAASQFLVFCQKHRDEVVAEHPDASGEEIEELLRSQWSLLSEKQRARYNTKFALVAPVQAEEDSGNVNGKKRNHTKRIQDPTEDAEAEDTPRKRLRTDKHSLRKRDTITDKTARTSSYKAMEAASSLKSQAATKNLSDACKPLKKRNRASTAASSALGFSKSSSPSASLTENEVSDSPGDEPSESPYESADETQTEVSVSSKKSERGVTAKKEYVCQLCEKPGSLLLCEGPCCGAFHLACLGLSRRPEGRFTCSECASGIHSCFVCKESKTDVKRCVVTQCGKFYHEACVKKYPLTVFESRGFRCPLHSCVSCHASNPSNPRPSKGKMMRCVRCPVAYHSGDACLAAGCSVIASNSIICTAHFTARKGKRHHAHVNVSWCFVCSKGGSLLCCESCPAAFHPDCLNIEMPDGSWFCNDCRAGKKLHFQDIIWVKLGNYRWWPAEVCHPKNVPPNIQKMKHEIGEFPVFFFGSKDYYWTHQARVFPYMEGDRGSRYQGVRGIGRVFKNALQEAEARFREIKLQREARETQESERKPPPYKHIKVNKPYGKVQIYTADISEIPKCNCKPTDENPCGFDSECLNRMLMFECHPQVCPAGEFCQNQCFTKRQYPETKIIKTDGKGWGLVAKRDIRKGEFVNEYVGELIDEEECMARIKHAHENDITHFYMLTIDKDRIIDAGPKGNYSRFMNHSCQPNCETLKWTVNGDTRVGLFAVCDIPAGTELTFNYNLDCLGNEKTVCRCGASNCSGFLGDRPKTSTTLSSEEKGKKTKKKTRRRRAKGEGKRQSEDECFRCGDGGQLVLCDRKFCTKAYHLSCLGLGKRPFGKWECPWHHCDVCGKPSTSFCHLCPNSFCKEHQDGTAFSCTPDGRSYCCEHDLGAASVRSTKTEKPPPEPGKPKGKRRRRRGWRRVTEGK
LANA DNA inh: blocks KSHV LANA C-terminal domain binding to DNA; MBP-C-LANA/FAM-LBS DNA binding, fluorescence polarization; inhibition, % at 9 µM; 340,000 compounds, 0.078% hits;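 active = highest replicate inhibition at or above 60% at 9 µM, even if other replicates fall short; inactive = all replicates below 60% inhibition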;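 note: 0% = neutral control wells and 100% = 4 µM acridine orange control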
AlphaScreen art: interferes with AlphaScreen signal, flagging NSD2 false positives | shares compounds with NSD2 HMT inh | AC35, µM (highest dose often 10 µM), without a hit: top-dose activity change, negative = signal loss | 1,500 compounds, 9.4% hits | AlphaScreen artifact counterscreen, preloaded methylated H4 peptide; call rule not given here
* = called active by the depositor; u = inconclusive; x = not tested or not shown; ! = not confirmed by another sample. Most compounds without a hit are left out; they make up all but 1.1% or so of the library.

SMILES	HDAC3 inh	CASP6 VEID inh	Keap1 Nrf2 FP	Glyco luc inh	NSD2 HMT inh	LANA DNA inh	AlphaScreen art
CSC1=NSC2=NC(=O)/C(=C/c3coc4ccccc4c3=O)C(=N)N12	-1	16	-86	-1	75*	23	0%
Cc1ccc2c(c1C)-c1c(ccc(C)c1C)C(=O)C2=O	x	8	-1	-15	85*	-1	-8%
C[C@@H]1CN([C@@H](C)CO)C(=O)CCCn2cc(nn2)CO[C@H]1CN(C)Cc1cccc(O)c1	x	2	x	x	x	x	x
Cc1cc(OCCn2nc(C(=O)O)c3ccccc3c2=O)ccc1C(C)C	x	4	3	5	90*	0	-3%
Cc1[nH]n(-c2ccccc2)c(=O)c1C(c1ccc(C(=O)O)cc1)c1c(C)[nH]n(-c2ccccc2)c1=O	1	24	1	3	57*	0	0%
Brc1ccc2c(c1)OCCOCCOc1cc(Br)ccc1OCCOCCOCCO2	-1	x	-1	22	x	-1	x
O=C(O)CC1S/C(=N/N=C/c2ccc(-c3ccccc3[N+](=O)[O-])o2)NC1=O (stereo unspecified)	2	x	-1	8	91*	3	1%
COc1cc(/C=C2\SC(N)=NC2=O)cc(Cl)c1O	-3	1	-8	0	68*	-5	-4%
CC1CCCCC1NC(=O)COC(=O)c1ccc2c(=O)n3c(nc2c1)CCC3 (stereo unspecified)	-4	0	-3	0	117*	0	-1%
CSc1nnc(-c2ccco2)c(-c2ccco2)n1	0	48*	2	3	114*	33	-8%
COc1ccc(C)cc1NC(=O)CCNC(=O)Cn1cnc2ccccc2c1=O	-1	-1	-9	4	90*	0	-1%
CNC[C@@H]1Oc2ccc(NC(=O)Cc3cn(C)c4ccccc34)cc2C(=O)N([C@H](C)CO)C[C@@H]1C	x	-2	x	x	x	x	x
Cc1noc(C)c1S(=O)(=O)Nc1ccc2c(c1)C(=O)N([C@@H](C)CO)C[C@@H](C)[C@@H](CN(C)C(=O)NC1CCCCC1)O2	x	1	x	x	x	x	x
Cc1ccc(S(=O)(=O)/N=C2/NC(=O)/C(=C/c3ccc(Br)o3)S2)cc1	8	x	-3	2	70*	1	-2%
CCN(CC)CCCN=C(C)C1=C(O)c2ccccc2C1=O	-1	-9	x	-4	66*	x	-1%
CC1=C/C(=C(\c2cc(C)c(O)c(Br)c2)c2ccccc2S(=O)(=O)O)C=C(Br)C1=O	20	8	-4	-7	50*	2	7.8µM*
COc1ccccc1NC(=O)C(C)OC(=O)CCNS(=O)(=O)c1cccc(C(F)(F)F)c1 (stereo unspecified)	8	-2	1	4	105*	1	-3%
C[C@@H]1CN([C@@H](C)CO)C(=O)c2cc(C#CC3(O)CCCC3)cnc2O[C@H]1CN(C)C(=O)Cc1ccccc1	x	2	x	x	x	x	x
O=C(Nc1nnc(SCc2cccc3ccccc23)s1)C1COc2ccccc2O1 (stereo unspecified)	x	-3	-1	2	63*	1	-1%
COc1cnc(-c2ccccn2)nc1Oc1cccc(C(F)(F)F)c1	0	0	6	2	55*	1	-9%
C[C@H](NC(=O)c1nc[nH]c1C(=O)N[C@@H](C)C(=O)OC(C)(C)C)C(=O)OCc1ccccc1	5	-9	-3	4	x	-1	x
Cc1ccc2c(c1)c1c(n2CC(O)Cn2c(C)nc3ccccc32)C(=O)CCC1 (stereo unspecified)	-1	2	-7	-1	x	0	x
CCc1nnc(NC(=O)COc2ccc3c(c2)OCO3)s1	2	0	7	0	100*	1	-1%
CCNc1c2c3c(cccc3n(C)c1=O)C(=O)c1ccccc1-2	-12	x	x	x	x	x	x
COc1ccc2ccccc2c1C1CC(=O)N2CN(C)CSC2=C1C#N (stereo unspecified)	10	27	-3	4	89*	2	-7%
SMILES	HDAC3 inh	CASP6 VEID inh	Keap1 Nrf2 FP	Glyco luc inh	NSD2 HMT inh	LANA DNA inh	AlphaScreen art
N=C1/C(=C\c2ccc(Br)o2)C(=O)N=C2SC(CC(=O)N3CCOCC3)=NN12	3	61*	-2	1	94*	54	-11%
CCCC(=O)OC/C(O)=C(\C#N)c1nc2ccccc2[nH]1	5	x	0	20	0	1	x
NC(=O)CC(NC(=O)c1ccc(Br)cc1)c1ccc(N2CCN(c3ccccc3)CC2)c([N+](=O)[O-])c1 (stereo unspecified)	6	-1	-3	4	x	0	x
CCCC(CCC(=O)Nc1cccc([N+](=O)[O-])c1)C(=O)O (stereo unspecified)	4	-1	1	4	83*	1	-1%
CCCN(CCC)CCNC(=O)c1cc2c(-c3ccccc3F)nn(C)c2s1	-31	-1	-1	-4	53*	-7	-3%
CC(=O)Nc1ccc2c(O)cc(S(=O)(=O)O)cc2c1	x	35	1	0	10	12	x
COc1ccc(C(=O)N/N=C/c2ccc(OC)c(COc3ccccc3)c2)cc1	1	-3	3	-3	-2	-1	x
CN(C1=C(NC(=O)c2ccccc2)C(=O)c2ccccc2C1=O)C1CCS(=O)(=O)C1 (stereo unspecified)	9	78*	6	3	109*	20	-3%
CCN(CC)CCNC(=O)c1cc(-c2ccc(Br)s2)nc2ccccc12	x	-4	-4	2	3	0	x
CS(=O)(=O)Oc1ccc(Br)c2cccnc12	4	-5	0	-1	-3	1	x
O=C(CCCN1C(=O)/C(=C/c2ccccc2)SC1=S)Nc1ccc(C(=O)O)c(O)c1	0	25	1	3	55*	0	-7%
CC(C)C#Cc1ccc2c(c1)O[C@H](CN(C)C(=O)c1cccnc1)[C@H](C)CN([C@@H](C)CO)S2(=O)=O	x	1	x	x	x	x	x
Cc1cc2ccccn2c1C(=S)NC(=O)c1ccccc1	5	3	1	-1	55*	1	10µM*
CCS(=O)(=O)N1CC2(CN(C(=O)Nc3c(C)noc3C)[C@H](CO)c3[nH]c4cc(OC)ccc4c32)C1	x	4	x	x	x	x	x
CN(C)C(=O)C[C@H]1CC[C@@H]2[C@@H](COc3ccc(NC(=O)NCc4ccccc4)cc3C(=O)N2C)O1	x	-2	x	x	x	x	x
CO[C@H]1CN(C)C(=O)c2ccc(NC(=O)NC(C)C)cc2OC[C@@H](C)N(Cc2ccccn2)C[C@@H]1C	x	2	x	x	x	x	x
CC(C)NC(=O)N(C)C[C@@H]1Oc2ccc(NS(=O)(=O)c3cn(C)cn3)cc2CC(=O)N([C@@H](C)CO)C[C@H]1C	x	1	x	x	x	x	x
O=C(CCCCCCCC(=O)N1CCCCCC1)N1CCCCCC1	x	-2	-1	0	0	0	x
CC(=O)Nc1c(NC(C)(C)C)c2ccccc2oc1=O	2	-4	4	0	0	-1	x

Compound activity from PubChem.
